Results: PubChem BioAssay AID1117288 (Broad Institute, 2014)
Results with a measured potency or affinity are listed apart. Records with an inconclusive call do not appear.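 How the source made its calls: active means compound whose fitted half-inhibition dose sits at or below twice its top tested dose in every test run; inconclusive means test runs disagree, or every run is unclear; inactive means inactive in every test run.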

Target: Leucyl-cystinyl aminopeptidase (Mus musculus) (UniProt Q8C129)
Assay: mouse IRAP aminopeptidase activity inhibition – biochemical, dry powder samples, set 3, selectivity assay for ERAP1 modulator project, dose response (AID 1117288)
Settings: purified IRAP enzyme, Leu-AMC fluorescence, 1 h; series mostly up to 50 µM; activity change, negative = inhibition: at the top concentration

Sequence of Leucyl-cystinyl aminopeptidase (Mus musculus) (Q8C129 whole entry, looked up): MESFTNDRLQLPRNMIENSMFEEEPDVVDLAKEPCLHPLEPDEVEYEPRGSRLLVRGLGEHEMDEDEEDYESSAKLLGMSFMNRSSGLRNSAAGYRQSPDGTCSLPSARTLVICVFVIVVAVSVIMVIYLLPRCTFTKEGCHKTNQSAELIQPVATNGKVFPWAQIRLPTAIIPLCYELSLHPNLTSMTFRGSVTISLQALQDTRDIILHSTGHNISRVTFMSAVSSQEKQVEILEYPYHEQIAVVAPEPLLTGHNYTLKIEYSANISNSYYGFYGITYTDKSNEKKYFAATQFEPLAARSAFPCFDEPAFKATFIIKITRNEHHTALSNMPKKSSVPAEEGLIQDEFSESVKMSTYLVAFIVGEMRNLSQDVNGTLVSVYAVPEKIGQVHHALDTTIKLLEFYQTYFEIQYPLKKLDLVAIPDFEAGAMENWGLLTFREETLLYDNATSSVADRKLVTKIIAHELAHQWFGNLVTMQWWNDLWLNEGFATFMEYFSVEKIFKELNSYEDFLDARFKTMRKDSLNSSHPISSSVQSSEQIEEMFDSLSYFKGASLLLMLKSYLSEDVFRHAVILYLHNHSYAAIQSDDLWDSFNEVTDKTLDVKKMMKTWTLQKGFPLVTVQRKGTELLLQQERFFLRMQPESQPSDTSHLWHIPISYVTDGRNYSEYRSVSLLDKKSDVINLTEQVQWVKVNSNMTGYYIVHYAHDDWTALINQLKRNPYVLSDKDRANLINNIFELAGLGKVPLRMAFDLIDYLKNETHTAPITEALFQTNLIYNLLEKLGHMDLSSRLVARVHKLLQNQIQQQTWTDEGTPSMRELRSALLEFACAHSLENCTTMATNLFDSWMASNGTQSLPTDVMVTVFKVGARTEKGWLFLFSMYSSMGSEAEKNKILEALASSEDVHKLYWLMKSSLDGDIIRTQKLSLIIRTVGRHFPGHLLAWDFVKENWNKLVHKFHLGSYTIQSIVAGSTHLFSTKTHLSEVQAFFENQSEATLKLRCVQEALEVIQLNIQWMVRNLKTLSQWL

Activity change, negative = inhibition, inactive:
COc1ccc(C(=O)O)cc1S(=O)(=O)Nc1cc(C(F)(F)F)ccc1N(C)C 3.47%
O=C(O)c1cc(F)cc(S(=O)(=O)Nc2cc(C(F)(F)F)ccc2N2CCCCC2)c1 -0.991%
COc1ccc(C(=O)O)cc1S(=O)(=O)N1CCN(c2ccc(C(F)(F)F)cc2N)CC1 14.3%
